# Inconclusive results are not listed. Activity calls are given as the source filed them. Rule for the calls, unless noted: active = hit-call score of the fitted dose curve at least 0.9, where 1 is the maximum; inactive = score below 0.9.
# Columns and labels:
# [1] = CCTE_Mundy_HCI_iCellGluta_NOG_NeuronCount: CCTE's Neurite Outgrowth Assay in iCellGluta cells for Neuron Count, Mundy Lab (AID 2284340; active = hit-call score of the fitted dose curve at least 0.9, where 1 is the maximum;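 note: cells fixed about 48 h after compound addition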)
# Description: CCTE_Mundy_HCI_iCellGluta_NOG is a multiplexed, cell-based-readout assay that uses iCell GlutaNeurons from FUJIFILM Cellular Dynamics, Inc. (FCDI), human glutamatergic enriched neurons derived from induced pluripotent stem (iPS) cells, with measurements taken at 50.33 hours after chemical dosing in a microplate: 96-well plate.CCTE_Mundy_HCI_iCellGluta_NOG_NeuronCount is one of four components of the CCTE_Mundy_HCI_iCellGluta_NOG assay. It measures cell viability related to number of neurons using High Content Imaging of fluorescently labelled markers.Data from the assay component CCTE_Mundy_HCI_iCellGluta_NOG_NeuronCount was analyzed at the endpoint CCTE_Mundy_HCI_iCellGluta_NOG_NeuronCount in the positive analysis fitting direction relative to DMSO as the negative control and baseline of activity. Using a type of viability reporter, loss-of-signal activity can be used to understand developmental effects.
# Exposure starts 2 hours post-plating by adding 10 ul of the working solution to 90 ul of media in the wells for a 1/10 dilution. Forty-eight hours after chemical treatment cells are fixed by direct addition of 100 ul of warm (37C) Dulbecco's phosphate buffered saline (DPBS) fixative solution containing 8% paraformaldehyde, 8% sucrose, and 0.1% of 3 mg/ml Hoechst 33342 into each well. Primary antibodies are prepared by dilution in Immunocytochemical Staining Buffer (ISB), 10X Dulbecco's PBS, 0.1% Saponin, 5% Bovine Serum Albumin, 0.5% NaN3 (Sodium Azide) and betaIII-tubulin (rabbit anti-betaIII-tubulin, 1:800) followed by Alexa Fluor-488 secondary (1:500) to label neuronal cell bodies and neurites. A Cellomics ArrayScan VTi HCS Reader is used for automated image acquisition and analysis of neurite outgrowth.
# [2] = CCTE_Mundy_HCI_iCellGluta_NOG_NeuriteCount: CCTE's Neurite Outgrowth Assay in iCellGluta cells for Neurite Count, Mundy Lab (AID 2284342; active = hit-call score of the fitted dose curve at least 0.9, where 1 is the maximum;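 note: chemical exposure about 48 hours starting 2 hours after plating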)
# SERPINA7 (gene 6906) = assay: CCTE_GLTED_hTBG: CCTE's human Thyroxine-binding Globulin (TBG) Inhibition Assay, Great Lakes Toxicology and Ecology Division (GLTED) Lab (AID 2284343; active = hit-call score of the fitted dose curve at least 0.9, where 1 is the maximum;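 note: active chemicals lower fluorescence versus DMSO baseline by displacing probe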)
# In short: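 Human thyroxine-binding globulin was exposed to each chemical for 2 hours, during which the ANSA probe could be displaced. Fluorescence was then measured at 380/475 nm, and loss of signal was analysed relative to DMSO.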
# [3] = Tanguay_ZF_120hpf_MO24: Oregon State University Tanguay Lab 24 Hour Post-fertilization zebrafish Assay for Mortality (AID 2284389)
# In short: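 Embryo death at 24 hpf was recorded as present or absent in Tropical 5D zebrafish, dechorionated at 4 hpf and dosed statically from 6 hpf (28C, 0.64% DMSO); 5 uM trimethyltin chloride served as positive control.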
# [4] = Tanguay_ZF_120hpf_CRAN: Oregon State University Tanguay Lab 120 Hour Post-fertilization zebrafish Assay for Craniofacial Malformation (AID 2284397)
# In short: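 Scoring of craniofacial malformation as a binary endpoint was done at 120 hpf by brightfield microscopy and was not done in dead embryos. Exposure was static, starting at 6 hpf, in dechorionated wild-type embryos held singly at 28C with 0.64% DMSO final.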
# [5] = Tanguay_ZF_120hpf_AXIS: Oregon State University Tanguay Lab 120 Hour Post-fertilization zebrafish Assay for Axial Malformation (AID 2284398)
# In short: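 Scoring was binary (present or absent) for body-axis defects, judged by brightfield imaging at 120 hpf in surviving larvae. Exposure was static at 28C from 6 hpf in chorion-free 5D wild-type embryos, with 0.64% DMSO vehicle.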
# [6] = system: SRY-box transcription factor 17 (SOX17) Protein Expression, Deisenroth Lab, SOX17 (gene 64321); assay: CCTE_Deisenroth_DEVTOX-GLR_legacy_Sox17: (Legacy) CCTE's DevTox GLR-Endo Assay Evaluation of SRY-box transcription factor 17 (SOX17) Protein Expression, Deisenroth Lab (AID 2284341); details: actives raise or lower the signal
# Description: CCTE_Deisenroth_DEVTOX-GLR_legacy assay is a cell-based, multiplex-readout assay that uses RUES2-GLR, a human pluripotent cell line, with measurements taken at 48 hours after chemical dosing in a 384-well microplateCCTE_Deisenroth_DEVTOX-GLR_legacy_Sox17 is one of 4 assay components calculated from the CCTE_Deisenroth_DEVTOX-GLR_legacy assay and it measures an increase in the percentage of cells in an endoderm state. It is designed to make measurements of inducible reporter a form of fluorescent protein induction as detected with optical fluorescence microscopy. Percentage Sox17+ cells are determined by calculating the number of Sox17+ cells divided by cell count. A cell is Sox17+ if the cell Sox17 mean intensity is 5x BMAD above the pluripotent control median cell Sox17 mean. The assay endpoints were analyzed with bidirectional fitting relative to 0.2% DMSO control in the CCTE_Deisenroth_DEVTOX-GLR_Endo assay.Data from the assay component CCTE_Deisenroth_DEVTOX-GLR_legacy_Sox17 was analyzed into 1 assay endpoint. This assay endpoint, CCTE_Deisenroth_DEVTOX-GLR_legacy_Sox17, was analyzed with bidirectional fitting relative to DMSO as the negative control and baseline activity. […] Furthermore, this assay endpoint can be referred to as a primary readout, because this assay has produced multiple assay endpoints where this one serves as a measure of endoderm differentiation. […]
# [7] = system: SRY-box transcription factor 2 (SOX2) Protein Expression, Deisenroth Lab, SOX2 (gene 6657); assay: CCTE_Deisenroth_DEVTOX-GLR_legacy_Sox2: (Legacy) CCTE's DevTox GLR-Endo Assay Evaluation of SRY-box transcription factor 2 (SOX2) Protein Expression, Deisenroth Lab (AID 2284346)
# In short: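 Two exposures, 24 h apart, during 48 h defined-media differentiation of seeded RUES2-GLR cells; nuclei-stained cells imaged. Sox2 positivity called at 5x BMAD above endoderm control median, DMSO median subtracted.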
# [8] = VALA_TUBHUV_Agonist_TubuleLength: VALA Sciences human Umbilical Vein Endothelial Tubule Formation (TUBHUV) Agonism Assay (AID 2284337; active = hit-call score of the fitted dose curve at least 0.9, where 1 is the maximum)
# Description: VALA_TUBHUV_Agonist is a cell-based, multiplexed assay that uses human umbilical vein endothelial cells (HUVEC). Measurements were taken 72 hours after chemical dosing in a 96-well plate.VALA_TUBHUV_Agonist_TubuleLength is the one of two assay components measured from the VALA_TUBHUV_Agonist assay. It is designed to make measurements of tubulogenesis, a form of morphology reporter, as detected with fluorescence intensity signals by HCS Fluorescent Imaging technology. This VALA_TUBHUV1 assay was designed to detect chemical activation of tubulogenesis, i.e. agonism.Data from the assay component VALA_TUBHUV_Agonist_TubuleLength was analyzed at the endpoint, VALA_TUBHUV_Agonist_TubuleLength, in the positive analysis fitting direction relative to DMSO as the negative control and baseline of activity. Using a type of morphology reporter, gain-of-signal activity can be used to understand developmental effects. To generalize the intended target to other relatable targets, this assay endpoint is annotated to the neurodevelopment intended target family, where the subfamily is tubulogenesis.
# This HUVEC-HDF assay was designed to detect chemical suppression of tubulogenesis, i.e. antagonism. […]
# [9] = VALA_TUBIPS_Agonist_CellCount: Viability Assessment in the VALA Sciences human iPS-derived Endothelial Tubule Formation (TUBIPS) Agonism Assay (AID 2284338; active = hit-call score of the fitted dose curve at least 0.9, where 1 is the maximum)
smiles,measurement,setting,value
CO/N=C(/C(=O)OC)c1ccccc1COc1ccccc1C,AC50,[1],31.4 µM (active)
same,AC50,[2],28.7 µM (active)
same,AC50,SERPINA7 (gene 6906),34.2 µM (active)
CCCCc1ccc(O)cc1,AC50,SERPINA7 (gene 6906),63 µM (active)
O=C(O)C(F)(OC(F)(F)C(F)(F)C(F)(F)F)C(F)(F)F (centres undefined),outcome,[1],inactive
same,outcome,[2],inactive
same,outcome,[3],inactive
same,outcome,[4],inactive
same,outcome,[5],inactive
O=[N+]([O-])c1ccc(Cl)c(Cl)c1,outcome,SERPINA7 (gene 6906),inactive
COC(=O)C(F)(F)C(F)(F)OC(F)(C(F)(F)F)C(F)(F)OC(F)=C(F)F (centres undefined),AC50,SERPINA7 (gene 6906),22.3 µM (active)
same,AC50,[3],21.4 µM (active)
same,outcome,[4],inactive
same,outcome,[5],inactive
c1ccc(OP(Oc2ccccc2)Oc2ccccc2)cc1,outcome,SERPINA7 (gene 6906),inactive
CCCCCCCc1ccc(O)cc1,AC50,SERPINA7 (gene 6906),18.5 µM (active)
O=S(=O)(F)C(F)(F)C(F)(F)C(F)(F)C(F)(F)C(F)(F)C(F)(F)C(F)(F)C(F)(F)F,outcome,[3],inactive
same,outcome,[4],inactive
same,outcome,[5],inactive
O=C(O)C(F)(F)OC(F)(F)C(F)(F)OC(F)(F)C(=O)O,outcome,[1],inactive
same,outcome,[2],inactive
same,outcome,[3],inactive
same,outcome,[4],inactive
same,outcome,[5],inactive
O=C(O)C(F)(F)C(F)(F)C(=O)O,outcome,[3],inactive
same,outcome,[4],inactive
same,outcome,[5],inactive
CC(O)C(F)(F)C(F)(F)F (centres undefined),outcome,[3],inactive
same,outcome,[4],inactive
same,outcome,[5],inactive
CCC(C)(C)c1ccc(O)cc1,AC50,SERPINA7 (gene 6906),50 µM (active)
FC(F)(F)C(F)(C(F)(F)F)C(F)(F)C(F)(F)CC1CO1 (centres undefined),outcome,[1],inactive
same,outcome,[2],inactive
same,outcome,[3],inactive
same,outcome,[4],inactive
same,outcome,[5],inactive
CCOP(=S)(Oc1ccc([N+](=O)[O-])cc1)c1ccccc1 (centres undefined),AC50,SERPINA7 (gene 6906),1.84 µM (active)
O=C(O)C(F)(F)OC(F)(F)C(F)(F)OC(F)(F)F,outcome,[1],inactive
same,outcome,[2],inactive
same,outcome,[3],inactive
same,outcome,[4],inactive
same,outcome,[5],inactive
O=P(Oc1ccccc1)(Oc1ccccc1)Oc1ccccc1,AC50,SERPINA7 (gene 6906),3.18 µM (active)
CCCCC(CC)COP(=O)(Oc1ccccc1)Oc1ccccc1 (centres undefined),AC50,SERPINA7 (gene 6906),4.21 µM (active)
OCC(F)(F)OC(F)(F)C(F)(F)OC(F)(F)C(F)(F)OC(F)(F)F,outcome,[1],inactive
same,outcome,[2],inactive
same,outcome,[3],inactive
same,outcome,[4],inactive
same,outcome,[5],inactive
OCC(F)(F)OC(F)(F)C(F)(F)OC(F)(F)C(F)(F)OC(F)(F)CO,AC50,SERPINA7 (gene 6906),44.1 µM (active)
same,AC50,[3],64.9 µM (active)
same,AC50,[4],28.9 µM (active)
same,AC50,[5],36.7 µM (active)
C=CC(=O)OCC(F)(F)C(F)F,outcome,[2],inactive
same,outcome,[3],inactive
same,outcome,[4],inactive
same,AC50,[5],54.6 µM (active)
CCOP(=S)(OCC)SCSCC,outcome,[1],inactive
same,outcome,[2],inactive
same,AC50,SERPINA7 (gene 6906),24.7 µM (active)
CCOc1ccc(C(C)(C)COCc2cccc(Oc3ccccc3)c2)cc1,outcome,[1],inactive
same,outcome,[2],inactive
same,outcome,SERPINA7 (gene 6906),inactive
O=P1(N(CCCl)CCCl)NCCCO1 (centres undefined),outcome,[6],inactive
same,outcome,[7],inactive
NC(=O)C(F)(F)C(F)(F)F,outcome,[3],inactive
same,outcome,[4],inactive
same,outcome,[5],inactive
O=C(O)C=CC(F)(C(F)(F)F)C(F)(F)F,outcome,[1],inactive
same,outcome,[2],inactive
same,outcome,[3],inactive
same,outcome,[4],inactive
same,outcome,[5],inactive
CCCN(CCC)c1c([N+](=O)[O-])cc(C(C)C)cc1[N+](=O)[O-],AC50,SERPINA7 (gene 6906),11.7 µM (active)
Cc1ccc(N)cc1N,AC50,[8],7.57 µM (active)
same,outcome,[9],inactive
OCC(F)(F)OC(F)(F)C(F)(F)OC(F)(F)CO,outcome,[3],inactive
same,outcome,[4],inactive
same,outcome,[5],inactive

# Source: PubChem BioAssay (EPA / NIEHS)
